{"source": "PubChem BioAssay (EPA / NIEHS)", "key": {"[1]": {"assay": "CEETOX_H295R_PROG_noMTC: CeeTox H295R High-throughput Steroidogenesis Assay for Progesterone (PROG), maximum tolerated concentration (MTC) filtered results only (AID 2283920; active = hit-call score of the fitted dose curve at least 0.9, where 1 is the maximum; inactive = score below 0.9)", "conditions": "actives raise or lower the signal", "summary_of_the_method": "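Progesterone synthesis in the human adrenal line H295R is measured by HPLC-MS/MS after 48 h chemical exposure following 48 h forskolin (10 uM) stimulation. Activity in either direction is fitted relative to DMSO.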"}, "[2]": {"assay": "CEETOX_H295R_ESTRONE_noMTC: CeeTox H295R High-throughput Steroidogenesis Assay for Estrone, maximum tolerated concentration (MTC) filtered results only (AID 2283921; active = hit-call score of the fitted dose curve at least 0.9, where 1 is the maximum; inactive = score below 0.9)", "conditions": "actives raise or lower the signal", "summary_of_the_method": "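Estrone in spent medium, quantified by tandem MS following dansyl chloride derivatization, after 48 h chemical exposure (0.1% DMSO) of forskolin-prestimulated (10 uM, 48 h) H295R cells; concentrations not MTC-filtered, bidirectional fit against DMSO.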"}, "[3]": {"target": "PGR (gene 5241) (UniProt P06401)", "sequence (P06401 whole entry, looked up)": "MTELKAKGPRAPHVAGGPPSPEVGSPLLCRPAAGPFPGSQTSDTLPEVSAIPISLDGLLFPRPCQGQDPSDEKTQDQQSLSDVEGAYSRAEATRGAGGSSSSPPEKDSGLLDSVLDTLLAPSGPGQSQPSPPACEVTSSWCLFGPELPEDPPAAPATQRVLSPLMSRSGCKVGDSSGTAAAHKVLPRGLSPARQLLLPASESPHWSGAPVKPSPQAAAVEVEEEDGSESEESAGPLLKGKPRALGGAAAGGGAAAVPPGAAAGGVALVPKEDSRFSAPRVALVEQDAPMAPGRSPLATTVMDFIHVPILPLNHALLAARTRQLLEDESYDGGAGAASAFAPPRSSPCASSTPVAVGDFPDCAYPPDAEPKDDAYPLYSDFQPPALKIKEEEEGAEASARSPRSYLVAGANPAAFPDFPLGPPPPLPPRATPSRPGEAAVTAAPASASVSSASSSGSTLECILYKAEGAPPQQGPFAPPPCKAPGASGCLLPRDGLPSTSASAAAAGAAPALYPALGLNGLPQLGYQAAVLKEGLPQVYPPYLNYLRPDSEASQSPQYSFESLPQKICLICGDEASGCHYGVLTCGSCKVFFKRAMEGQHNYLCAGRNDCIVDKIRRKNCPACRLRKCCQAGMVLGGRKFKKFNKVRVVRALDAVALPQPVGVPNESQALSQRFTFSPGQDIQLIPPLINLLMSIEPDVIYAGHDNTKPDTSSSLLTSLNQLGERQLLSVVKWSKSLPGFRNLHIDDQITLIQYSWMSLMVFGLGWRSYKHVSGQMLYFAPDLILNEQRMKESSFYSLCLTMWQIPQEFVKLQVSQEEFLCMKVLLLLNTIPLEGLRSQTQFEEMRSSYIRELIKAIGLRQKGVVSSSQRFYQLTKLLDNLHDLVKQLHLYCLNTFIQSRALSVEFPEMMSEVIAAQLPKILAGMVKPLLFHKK", "assay": "TOX21_PR_BLA_Followup_Agonist_ratio: Tox21 HEK293 Progesterone Receptor (PR) Agonism Beta-lactamase Follow-Up Assay, Ratio (AID 2283933)", "summary_of_the_method": "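Beta-lactamase reporter readout: ratio of cleaved (ch2) to uncleaved (ch1) substrate after 2 h room-temperature loading, following 16 h compound exposure at 37C. Cells were PR-UAS-bla HEK293T in 2% charcoal-stripped FBS medium. Viability was multiplexed by CellTiter-Glo.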"}, "[4]": {"target": "PGR (gene 5241) (UniProt P06401)", "assay": "TOX21_PR_BLA_Followup_Antagonist_ratio: Tox21 HEK293 Progesterone Receptor (PR) Antagonism Beta-lactamase Follow-Up Assay, Ratio (AID 2283934)", "summary_of_the_method": "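Readout is the blue/green (ch2/ch1) substrate cleavage ratio after 2 hours at room temperature, following 16 hr co-treatment of PR-bla HEK293T cells with compound and 1nM promegestone. Multiplexed CellTiter-Glo viability flags cytotoxicity; DMSO baseline.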"}, "[5]": {"assay": "TOX21_PR_BLA_Followup_Agonist_viability: Viability Assessment in the Tox21 HEK293 Progesterone Receptor (PR) Agonism Beta-lactamase Follow-Up Assay (AID 2283935);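 also: signal loss means lower viability so actives are cytotoxic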", "summary_of_the_method": "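Run multiplexed with the beta-lactamase FRET read, this endpoint measures ATP by CellTiter-Glo luminescence (30 min, room temperature). PR-UAS-bla HEK293T cells received compound 6 hr after plating and were then incubated 16 hr at 37C in 2% stripped serum.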"}, "[6]": {"assay": "TOX21_PR_BLA_Followup_Antagonist_viability: Viability Assessment in the Tox21 HEK293 Progesterone Receptor (PR) Antagonism Beta-lactamase Follow-Up Assay (AID 2283936)", "summary_of_the_method": "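PR-UAS-bla HEK293T cells in medium with 2% charcoal-stripped FBS were treated with compounds plus R5020 for 16 hr at 37C. After the beta-lactamase read, CellTiter-Glo was added to the same wells and luminescence read after 30 min at room temperature.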"}, "[7]": {"target": "PGR (gene 5241) (UniProt P06401)", "assay": "TOX21_PR_LUC_Followup_Agonist: Tox21 HEK293 Progesterone Receptor (PR) Agonism Luciferase Follow-Up Assay (AID 2283937; active = hit-call score of the fitted dose curve at least 0.9, where 1 is the maximum; inactive = score below 0.9)", "summary_of_the_method": "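Agonism scored as luciferase induction over DMSO, read by ONE-Glo after 30 min at RT. Compounds were incubated 16 h at 37C on HEK293-PR-A-luc cells (3,000/well, pre-plated 5 h) previously grown 5 days in charcoal-stripped serum.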"}, "[8]": {"target": "PGR (gene 5241) (UniProt P06401)", "assay": "TOX21_PR_LUC_Followup_Antagonist: Tox21 HEK293 Progesterone Receptor (PR) Antagonism Luciferase Follow-Up Assay (AID 2283938);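 also: curve fitted upward as signal gain over DMSO baseline despite antagonist label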", "summary_of_the_method": "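HEK293-PR-A-luc cells were precultured 5 days in medium with 10% charcoal-stripped FBS, seeded 3,000/well, then exposed to compounds in DMSO for 16 h at 37C. Luciferase was read by ONE-Glo luminescence after 30 min at room temperature.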"}, "[9]": {"assay": "TOX21_PR_LUC_Followup_Antagonist_viability: Viability Assessment in the Tox21 HEK293 Progesterone Receptor (PR) Antagonism Luciferase Follow-Up Assay (AID 2283940)", "summary_of_the_method": "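Viability counter-readout: cellular ATP measured by luciferase luminescence after 16 h compound exposure at 37C of HEK293-PR-A-luc cells, which had been cultured in charcoal-stripped serum and seeded 5 h beforehand.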"}, "[10]": {"assay": "CEETOX_H295R_TESTO_noMTC: CeeTox H295R High-throughput Steroidogenesis Assay for Testosterone (TESTO), maximum tolerated concentration (MTC) filtered results only (AID 2283924; active = hit-call score of the fitted dose curve at least 0.9, where 1 is the maximum; inactive = score below 0.9)", "conditions": "actives raise or lower the signal", "summary_of_the_method": "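Medium testosterone, measured by HPLC-MS/MS after liquid-liquid extraction, was fitted in both directions relative to DMSO without MTC filtering. Adrenal H295R cells received 48 h chemical exposure (0.1% DMSO final) after 48 h forskolin (10 uM) prestimulation; viability by MTT.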"}}, "note": "Records with an inconclusive call do not appear. The source made the active and inactive calls. The calls were made as follows, unless noted: active = hit-call score of the fitted dose curve at least 0.9, where 1 is the maximum; inconclusive = response in the unintended direction; inactive = score below 0.9.", "data": [{"smiles": "CCCC=C(C=O)CC", "values": [{"measurement": "outcome", "setting": "[1]", "value": "inactive"}, {"measurement": "outcome", "setting": "[2]", "value": "inactive"}]}, {"smiles": "CCCCC1C(=O)N(c2ccccc2)N(c2ccccc2)C1=O", "values": [{"measurement": "AC50", "setting": "[1]", "value": "38.7 µM (active)"}, {"measurement": "outcome", "setting": "[2]", "value": "inactive"}]}, {"smiles": "c1ccc2c(c1)[nH]c1ccccc12", "values": [{"measurement": "outcome", "setting": "[3]", "value": "inactive"}, {"measurement": "outcome", "setting": "[4]", "value": "inactive"}, {"measurement": "outcome", "setting": "[5]", "value": "inactive"}, {"measurement": "outcome", "setting": "[6]", "value": "inactive"}, {"measurement": "outcome", "setting": "[7]", "value": "inactive"}, {"measurement": "outcome", "setting": "[8]", "value": "inactive"}, {"measurement": "outcome", "setting": "[9]", "value": "inactive"}]}, {"smiles": "Nc1ccc(C(=O)OCCCOC(=O)c2ccc(N)cc2)cc1", "values": [{"measurement": "outcome", "setting": "[4]", "value": "inactive"}, {"measurement": "outcome", "setting": "[5]", "value": "inactive"}, {"measurement": "outcome", "setting": "[6]", "value": "inactive"}, {"measurement": "outcome", "setting": "[8]", "value": "inactive"}]}, {"smiles": "CC(C)c1ccc(O)c(C(C)C)c1", "values": [{"measurement": "outcome", "setting": "[1]", "value": "inactive"}, {"measurement": "outcome", "setting": "[2]", "value": "inactive"}]}, {"smiles": "Oc1ccc(-c2ccccc2)c(Cl)c1", "values": [{"measurement": "outcome", "setting": "[3]", "value": "inactive"}, {"measurement": "AC50", "setting": "[4]", "value": "25.7 µM (active)"}, {"measurement": "outcome", "setting": "[5]", "value": "inactive"}, {"measurement": "outcome", "setting": "[6]", "value": "inactive"}, {"measurement": "outcome", "setting": "[7]", "value": "inactive"}, {"measurement": "AC50", "setting": "[8]", "value": "29.7 µM (active)"}, {"measurement": "outcome", "setting": "[9]", "value": "inactive"}]}, {"smiles": "N#Cc1ccc(C(c2ccc(C#N)cc2)n2cncn2)cc1", "values": [{"measurement": "outcome", "setting": "[1]", "value": "inactive"}, {"measurement": "AC50", "setting": "[2]", "value": "0.0263 µM (active)"}, {"measurement": "outcome", "setting": "[10]", "value": "inactive"}]}, {"smiles": "COc1ccc(C(=O)/C(Br)=C\\C(=O)O)cc1", "values": [{"measurement": "AC50", "setting": "[1]", "value": "8.09 µM (active)"}, {"measurement": "AC50", "setting": "[10]", "value": "83.6 µM (active)"}]}, {"smiles": "COc1ccc(-c2coc3cc(O)cc(O)c3c2=O)cc1", "values": [{"measurement": "AC50", "setting": "[4]", "value": "29.5 µM (active)"}, {"measurement": "outcome", "setting": "[5]", "value": "inactive"}, {"measurement": "outcome", "setting": "[6]", "value": "inactive"}, {"measurement": "AC50", "setting": "[8]", "value": "81.7 µM (active)"}, {"measurement": "outcome", "setting": "[9]", "value": "inactive"}]}, {"smiles": "N#Cc1ccc(C2CCCc3cncn32)cc1", "note": "(stereo not given)", "values": [{"measurement": "outcome", "setting": "[1]", "value": "inactive"}]}]}
